Source: PubChem
HEK293 tox: Cytotoxic Profiling in HEK 293 Cell Line of Diverse Libraries Using Quantitative High-Throughput Screening. Potency, µM (series often up to 115 µM), for inactives: at the top dose activity change, negative = cytotoxicity, hits mostly inhibitors. HEK 293 viability, ATP luminescence (CellTiter-Glo), 48-72 h. 94,000 tested, 6.6% active; further: nearly all actives have a fitted effect of over 60% in size
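Pintool-delivered compounds were incubated with HEK 293 cells (250 cells/well) at 37 degree Celsius for 48 or 72 hr. ATP-dependent luminescence (CellTiter-Glo) then reported remaining viable cells.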
3T3 cytotox: Cytotoxic Profiling in NIH 3T3 Cell Line of Diverse Libraries Using Quantitative High-Throughput Screening; NIH 3T3 viability, CellTiter-Glo ATP luminescence, 48-72 h; 94,000 tested, 4.3% active; Potency, µM (series often up to 96.7 µM), for the others: top-dose activity change, negative = cytotoxicity, most hits filed as inhibitors; further: nearly all actives have a fitted effect of over 55% in size
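NIH 3T3 cells at 400 cells/well received 23 nL of compound by pintool and were incubated 48 or 72 h at 37 °C. Viability was read as ATP-coupled CellTiter-Glo luminescence.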
hNpr1 antagonist: Natriuretic polypeptide receptor (hNpr1) antagonism - Primary qHTS; Atrial natriuretic peptide receptor 1 (Homo sapiens), P16066; HEK293 hNpr1 GloSensor cGMP, ANP-stimulated luminescence; Potency, µM (series often up to 46.3 µM), for the others: at the top dose activity change, negative = inhibition, actives largely listed as inhibitors; 76,000 tested, 1.6% active; AID 1347048, 2019; calls by dose curve; further: nearly all actives have a fitted effect of over 60% in size
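HEK293 cells stably expressing human Npr1 and cGMP GloSensor pGS-40F, loaded 2 h with 2% GloSensor reagent, given compound 30 min at room temperature. Luminescence read before and 20 min after 0.1 nM hNppA.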
Luciferase inh: Firefly luciferase inhibition profiling of diverse chemical library using quantitative high-throughput screening; purified P. pyralis luciferase, luminescence, biochemical; Potency, µM (doses to about 115 µM), hits mostly inhibitors; 76,000 tested, 2.5% active; further: nearly all actives have a fitted effect of over 65% in size
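Luminescence read by CCD imager after adding enzyme (10nM final) to wells holding compound, titrated in qHTS. Substrates 10uM each D-luciferin and ATP; buffer 50mM Tris acetate pH 7.5, 10mM Mg acetate, Tween-20, BSA.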
* marks the source's active call; other numbers are inactive results; i = inactive; ? = inconclusive; nt = no result shown; [ ] = another dose, or the depositor's remark. In the library only some 11% were active in any assay of this set; here they are far more common. Unless noted, the call rests on the fitted dose curve; in most records, active means well fitted curve in the direction sought with a large enough effect; inconclusive means small, poorly fitted or top-dose-only effect, or another doubt; inactive means no such curve, though single readings can be large; an effect the other way counts as inactive or inconclusive. On the % scale 0 is the no-effect control and ±100 the full control effect; potency means the concentration at half of the fitted maximal effect.

SMILES	HEK293 tox	3T3 cytotox	hNpr1 antagonist	Luciferase inh
Cc1cccc(CN2CCC3(CC2)COCCN3C(=O)OCc2ccccc2)c1	40µM*	40µM*	-8%[70.6 µM]	i
Cc1ccccc1-c1nc(Cn2ccnc2C(C)C)c(C)o1	28µM*	?	?	i
COc1cccc(C(=O)N2CCc3nc(-c4ccccc4)nc(-c4ccc(Cl)cc4)c3C2)c1	40µM*	?	5%	i
COCCCNC(=O)c1cc2c(=O)[nH]c(C)cn2n1	3%	i	4%	?
Cn1ncc2c(C(=O)NCc3cccc(Cl)c3)cc(-c3ccc(Cl)cc3)nc21	-13%	-16%	nt	nt
Cn1cc(CN2C[C@@H]3C[C@H](C2)c2ccc(NS(=O)(=O)c4cccc(F)c4)c(=O)n2C3)c2ccccc21	32µM*	13µM*	-23%	i
COC(=O)C1=C(C)N=C2SC=C(CC(=O)NCc3ccccc3)N2C1c1cccc(F)c1 (stereo unspecified)	?	?	-25%	i
CCN1c2cc(C(=O)Nc3ccc(Br)c(C)c3)ccc2C(=O)N2CCCC21 (stereo unspecified)	?	-20%	0%	i
Cc1oc(-c2cccc(Oc3ccccc3)c2)nc1CN1CC[C@H](N(C)C)C1	?	79µM*	11%	i
COc1ccc2nc(C[C@@H]3C[C@@H](C(C)C)[C@H](CNC(=O)C4CCCCC4)C=C3C)[nH]c2c1	50µM*	56µM*	-29%[70.6 µM]	i
CC(=O)Nc1ccccc1-c1cn(C)c(=O)n2cc(COc3ccc(Cl)cc3)nc12	?	100µM*	-4%[70.6 µM]	i
C[C@]1(CO)[C@H]2Cc3sc(NC(=O)c4ccc(F)cc4)nc3[C@@H](CC(=O)Nc3ccccc3)[C@]2(C)CC[C@H]1O	-26%	-4%	-13%	?
CCC(C)NC(=O)C1COC2(CCC(C)CC2)N1C(=O)c1cccc(F)c1 (stereo unspecified)	?	-15%	6%	i
COc1cccc(Nc2cc(CN3CCC(C)(NC(C)=O)CC3)cc(OC)c2)c1	112µM*	100µM*	-1%[70.6 µM]	i
OCC1CNCCC12CCN(Cc1ccc3ccccc3c1)CC2 (stereo unspecified)	28µM*	45µM*	-4%	i
Cc1ncccc1C(=O)N1CCC(Oc2cnc3c(ccn3-c3cncnc3)c2)CC1	-13%[172 µM]	71µM*	1%[70.6 µM]	i
COc1ccc(-c2cccc(C(=O)N3CCN(C(=O)c4ccccc4C)CC3)c2)nn1	i	-4%	nt	nt
CC(C)n1cnnc1C1CCCN1S(=O)(=O)c1ccccc1 (stereo unspecified)	-10%	-9%	nt	nt
Cc1ccc(Nc2ccnc(N3CCC(C(=O)NCc4ccc5c(c4)OCO5)CC3)n2)cc1	?	18µM*	nt	nt
O=C(NCc1ccccc1)c1ccc2nnc(-c3cccc(C(F)(F)F)c3)n2c1	35µM*	?	nt	nt
CC(=O)N1CCN(C(=O)c2cccc(-c3ccccn3)c2)CC1	-24%[172 µM]	-7%[138 µM]	nt	nt
O=C(c1ccc(Cl)cc1)N1CCC(N2CCCS2(=O)=O)CC1	-15%	-11%	nt	nt
COc1cccc(CNC(=O)c2nnn3cc(C)[nH]c(=O)c23)c1	12%	-15%	2%	i
CCc1noc(CC2CCOC3(CCN(S(=O)(=O)c4cc(F)ccc4C)CC3)C2)n1 (stereo unspecified)	?	?	?	i
O=C(NCCc1ccc(Cl)cc1)c1ccc2nnc(-c3cc(C(F)(F)F)cc(C(F)(F)F)c3)n2c1	20µM*	25µM*	nt	nt
SMILES	HEK293 tox	3T3 cytotox	hNpr1 antagonist	Luciferase inh
CCCCOc1c(CNC(C)c2ncccc2C)cccc1OC (stereo unspecified)	40µM*	28µM*	-13%	i
CC(=O)N1CCC2(CC1)OC(=O)N(Cc1ccccc1)C2(C)c1ccccc1 (stereo unspecified)	-23%[172 µM]	25µM*	-1%[70.6 µM]	i
O=C(NCc1ccco1)c1ccc(-c2ccc(N3CCCCCC3)nc2)cc1	40µM*	?	-20%	?
Cc1ccsc1-c1nc(CN2CCC(CCn3cccn3)CC2)c(C)o1	?	?	-3%	i
Cc1cc(-c2cnc3[nH]cc(CC(=O)NCc4cccnc4)c3c2)ccn1	?	?	1%[70.6 µM]	i
COc1ccc(C(=O)N2CCc3ccc(C(=O)NCc4cccc(F)c4)cc32)cc1	40µM*	?	-26%	i
COc1ccccc1-c1cccc(C(=O)N2CCN(C(=O)c3cccc(Cl)c3)CC2)c1	40µM*	?	nt	nt
COc1ccc2[nH]c3c(c2c1)CCNC31CCN(C(=O)c2cnc(C)cn2)CC1	?	-3%	9%	i
O=C1CCN(C(=O)C2CCCC2)CCCC(c2nc(-c3ccccc3)no2)CCN1 (stereo unspecified)	?	4%	-5%	i
O=C(CNC(=O)c1cccc(-c2ccc(C(F)(F)F)cc2)c1)NCCC1CCCCC1	22µM*	22µM*	nt	nt
O=C(NCCc1ccc(Cl)cc1)C1CCCCN1Cc1ccc(-c2ccsc2)cc1 (stereo unspecified)	40µM*	25µM*	nt	nt
CN(Cc1ccccc1)C(=O)c1ccnc(-c2nnc3ccc(Nc4ccccc4)nn23)c1	20µM*	?	?	i
O=C(O)Cn1ccc2cc(OCC3CCN(C(=O)Cc4ccccc4)CC3)cnc21	-13%[172 µM]	100µM*	-1%[70.6 µM]	i
Cn1c(CN2C[C@H](O)C[C@H]2c2nc(-c3ccc(OC(F)(F)F)cc3)no2)nc2ccccc21	?	-27%	-7%	40µM*
Cn1ccc2cc(-c3ccc4ncn(Cc5ccccn5)c(=O)c4n3)ccc21	-23%[172 µM]	89µM*	-2%[70.6 µM]	45µM*
O=C(NCC(F)F)c1cc(-c2cccc(C(F)(F)F)c2)c2nncn2n1	?	-28%	nt	nt
O=C(C[C@@H]1CCNC[C@@H]1Cc1cc(-c2ccccc2)on1)N1CCCCC1	?	?	-2%[70.6 µM]	i
CCc1nc2c(c(-c3ccc(Cl)cc3)n1)CN(Cc1ccc(F)cc1)CC2	45µM*	22µM*	1%	i
COc1ccc(-c2cc(N3CCCC(NC(=O)c4cccc(N(C)C)c4)C3)n[nH]2)cc1 (stereo unspecified)	?	?	-17%	16µM*
